Compound activity (PubChem BioAssay)
Many of the other results were omitted from the sample, so hits are more common in it than they were.
Pf Dd2 growth – qHTS Primary assay for Inhibitors of Plasmodium falciparum Dd2 growth in vitro; P. falciparum Dd2 growth, SYBR Green, 72 h; hit rate 4.3% among 120,000; AID 1347417, 2020; Potency, µM (series often up to 28.9 µM), inactives show at the top dose activity, negative = inhibition, usual class: inhibitors; active = well fitted inhibition curve with a large enough effect;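 also: plate controls were DMSO vehicle for no effect and reference drug for full effect; nearly all actives have a fitted effect of over 65% in size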
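Readout: SYBR Green fluorescence, 485 nm excitation, 535 nm emission, after ~16 h lysis at 37C. Before that, Dd2-infected red cells (2.5% hematocrit) grew 72 h with compound, 29 uM top final concentration.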
* = called active by the depositor; i = inactive; [ ] = remark or other dose. Potency is read from the fitted curve at half-maximal effect.

SMILES	Pf Dd2 growth
COC[C@@H]1CN(Cc2ccc(OC)c(C)c2)C[C@H]1C(=O)NC1CC1	-2.1%
CC(=O)N1CC2(CCCN2C2COC2)Cc2ccccc21 (centres undefined)	2.5%[44.1 µM]
Cc1ccc(C(=O)Nc2ccc(S(=O)(=O)N(Cc3ccccc3)c3ccccc3)cc2)cc1	94.0%
Cc1cn2nc(C(=O)Nc3ccc(N(C)C)cc3)cc2c(N(C)Cc2ccccc2)n1	0.794µM*
C[S+](=O)([O-])Nc1cccc(Nc2cnc3ccc(-c4ccccc4)nn23)c1	12.6µM*
CCc1ccc(NC(=O)Cn2c(N3CCN(c4ccccc4)CC3)nc(C)cc2=O)cc1	i
Cc1nc(-c2ccc(N(C)C)cc2)cc([C@H]2CN3CC[C@H]2C[C@@H]3CNC(=O)C(C)(C)C)n1	7.08µM*
CC(=O)N1CCc2cc(Br)cc(S(=O)(=O)CCC(=O)N3CCN(c4cccc(C)c4C)CC3)c21	-24.4%
CN1CCN(c2nc3c(c(=O)[nH]2)CCN(Cc2cc(F)ccc2F)CC3)CC1	41.3%[5.79 µM]
O=C(Nc1ccc2c(c1)CCC2)c1cc2n(n1)CC(c1ccc(Cl)cc1)OC2 (centres undefined)	-17.1%
CS(=O)(=O)N(C1CCOCC1)C1CN(C(=O)c2n[nH]c3ccccc23)C1	8.5%
COc1ccc(C(=O)N2CCC3(CC2)NC(=O)N(c2cccc(F)c2)N3)cc1F	i
CCCC1c2nccn2CCCN1C(=O)c1ccoc1C (centres undefined)	-0.6%
O=C(N[C@@H]1CN(Cc2cc(F)c(F)c(F)c2)C[C@H]1CO)C1CC1	-11.8%
COc1ccccc1C(=O)N1CCC2(CC1)CN[S+](=O)([O-])c1ccccc1N2	-4.2%
CC(C)S(=O)(=O)CCNc1nccc(-c2cccnc2)n1	-7.1%
C=CCNC(=O)N1CCC(O)(c2csc(CN3CCN(c4ccccn4)CC3)n2)CC1	1.5%
O=C(Nc1ccc2c(N3CCCC3)ncnc2c1)c1cccc(Br)c1	0.891µM*
CN1CCCC2(Cc3ccccc3CN(C(=O)c3ccccc3)C2)C1 (centres undefined)	-14.5%
COc1cc2c(cc1OCc1ccccc1)N(C(=O)[C@@H]1CCCO1)CC21CCN(C)CC1	i
Cc1ccc(NC(=O)c2ccc3c(c2)N(C)C2CCCCN2C3=O)cc1F (centres undefined)	-18.7%
CN(C)CC(=O)N1Cc2ccccc2CC2(CCCN(CC3CCNCC3)C2)C1 (centres undefined)	20.1%
O=C(C1CCCN(C2CCN(c3ncnc4sccc34)CC2)C1)N1CCCC1 (centres undefined)	-20.3%
CCc1cc(=O)n(CC(=O)Nc2cc(OC)c(OC)c(OC)c2)c(N2CCOCC2)n1	-3.9%
CN(C(=O)CN1C(=O)NC2(CCCCC2)C1=O)c1ccccc1	5.8%
SMILES	Pf Dd2 growth
COc1ccc(CN2CCCCC23Cc2ccccc2CN(C(C)=O)C3)cc1 (centres undefined)	24.6%
COc1ccc2c(c1)C1(CCN(S(=O)(=O)c3cccc(F)c3)C1)C(=O)N2 (centres undefined)	-11.9%
C#C[C@H]1CN2CC[C@H]1C[C@@H]2CNS(=O)(=O)c1ccc(OC)cc1	3.16µM*
CCC(Sc1nc2ccccc2c2nc(CCc3c(C)n[nH]c3C)nn12)C(=O)Nc1ccc(F)cc1 (centres undefined)	7.94µM*
Cc1ccc(C(=O)N2CCC3(C2)C(=O)Nc2ccccc23)cc1 (centres undefined)	-10.2%
O=C(Nc1ccc(Cl)cc1)c1ccc(-n2cnnc2)cc1	-6.3%
O=C(c1ccccc1)N1CCCC(c2nn(-c3ccc(Cl)cc3)c(=O)[nH]2)C1 (centres undefined)	i
CCC(=O)Nc1ccc(-c2nnc3n2CCCC3)cc1	21.0%
COc1ccc(-c2nc3c(c(-c4ccccc4)n2)CN(C(C)=O)CC3)cc1	i
CCCCNC(=O)c1ccc2c(c1)N(CC)C(=O)c1ccccc1S2	0.9%
Cc1oc(-c2ccccc2Cl)nc1CSc1nncn2c1cc1occc12	-23.3%
COCCn1ncc(N2CCCC(CC(=O)N(C)Cc3ccccc3)C2)cc1=O (centres undefined)	-20.1%
C=C[C@H]1CN2CC[C@H]1C[C@@H]2CNCc1ccc(SC)cc1	7.08µM*
CCOc1ccc(-c2nonc2NC(=O)c2ccc(C)cc2)cc1OCC	2µM*
CCN(CC)c1ccc(C(=O)N2CCC(c3ccncc3)CC2)cc1	56.6%[5.79 µM]
O=C(O)CCC(=O)N1Cc2ccccc2CC2(CCCN2Cc2ccccc2)C1 (centres undefined)	-14.0%
O=c1[nH]nc2n1CCN(S(=O)(=O)c1ccc3c(c1)OCCO3)CC2	-14.1%
CC1=C(C(=O)OCC2CCCCC2)C(c2cccc(Cl)c2Cl)CC(=O)N1 (centres undefined)	6.2%
COCC1CN(C(=O)NCCc2ccccc2)CC12CCNCC2 (centres undefined)	7.4%
CCOc1ccc2oc(=O)cc(CN3CCN(C(=O)c4ccc(OC)c(OC)c4)CC3)c2c1	-9.2%
Cc1ccc(C2=Nc3ccccc3N(CC(=O)Nc3cccc(F)c3)C(=O)C2)cc1C	8.91µM*
CC(C)Cc1cc(C[C@@H]2C[C@H](NC(=O)C3CCCC3)C2(C)C)no1	i
Cc1nnc(N2CCCC(C(=O)NCc3ccccc3)C2)c2nn(-c3ccccc3)c(C)c12 (centres undefined)	28.8%
CCOc1ccc(CCNC(=O)C2CCCN(c3nnc(C)c4c(C)n(-c5ccccc5)nc34)C2)cc1 (centres undefined)	7.94µM*
O=C(CN1CCCCCC1)N1CCC2(CC1)CN(Cc1ccccc1)CC2CO (centres undefined)	i
SMILES	Pf Dd2 growth
COc1ccc(C(=O)N2CCCc3nc(C)nc(-c4ccc(O)cc4)c3C2)cc1	-13.3%
C#C[C@H]1CN2CC[C@H]1C[C@@H]2CNS(=O)(=O)c1ccc(C)cc1	-9.0%[44.1 µM]
Cc1ccc(Cl)cc1N1CCN(C(=O)CCNS(=O)(=O)c2ccc3c(c2)CCN3C(=O)C2CC2)CC1	-7.1%
COc1cccc(CC(=O)Nc2ccc3c(c2)CN(Cc2ccccc2Cl)C(=O)C(C)O3)c1 (centres undefined)	-2.5%
O=C(O)CCC(=O)N1Cc2ccccc2CC2(CCCCN2Cc2ccncc2)C1 (centres undefined)	12.6%
COc1ccc(N(Cc2cccs2)C(=O)COc2cccc(Cl)c2)cc1	-8.1%
COc1ccccc1-c1ccc2ncc(Nc3ccc(C(N)=O)cc3)n2n1	i
CC(=O)NCCC(=O)N1Cc2ccccc2CC2(CCCN2CCc2ccc(C)cc2)C1 (centres undefined)	8.91µM*
COc1ccc(Cn2c(C3CCN(C(=O)c4cc(F)ccc4F)CC3)n[nH]c2=O)cc1	-15.0%
Cn1cccc1C(=O)N1CC(c2noc(COc3ccccc3)n2)C1	i
O=c1[nH]nc2n1CCN(Cc1ccc(F)c(F)c1)CC2	16.7%
CCc1nncn1C1CCN(S(=O)(=O)c2ccccc2)CC1	i
Cc1nc(NCc2ccc(S(=O)(=O)N(C)C)cc2)cc(C2CC(O)C2)n1 (centres undefined)	-7.7%
COC(=O)c1ccccc1N(C)S(=O)(=O)c1cc2c3c(c1)CC(=O)N3CCC2	7.94µM*
O=C(c1ccccc1)N1CCCC(c2nn(-c3ccccc3)c(=O)[nH]2)C1 (centres undefined)	-24.4%
NCc1cccc(-c2ccc(F)cc2F)c1	12.6µM*
COc1ccc(Nc2cnc3ccc(-c4ccc(F)cc4)nn23)cc1OC	2.82µM*
COc1ccc(NC(=O)C2Cc3ccccc3CN2S(=O)(=O)c2ccccc2)cc1OC (centres undefined)	-24.6%
O=C(CN1CCCn2nc(CO)cc2C1)NCCc1ccccc1	-12.3%
CCN(CC)CCSc1nc2ccccc2c(=O)n1-c1ccc(Cl)cc1	7.94µM*
